Bioassay records as filed in PubChem.
The list is not random: actives were taken first. Their share in the collection is about 19%.
HT1080NT lethal = kills 2HG-producing HT-1080-NT fibrosarcoma cells; HT-1080-NT fibrosarcoma viability, CellTiter-Glo ATP luminescence, 48 h; Potency, µM (top dose mostly 46.1 µM), without a hit: at the highest dose activity, negative = less viability, most hits filed as cytotoxic; 1.6% of 360,000 active; AID 686970;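 also: NT is the 2HG producing partner of a matched IDH1 knockdown line; potency is read from the fitted curve at half-maximal effect; 0% = DMSO-treated cells and -100% = media-only wells without cells; nearly all actives have a fitted effect of over 55% in size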
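A 48-hour cytotoxicity screen used HT-1080-NT cells plated 2 hours before compound delivery. ATP-based CellTiter-Glo luminescence measured viability, normalized to DMSO and no-cell controls.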
DT40 TDP1 CPT = growth inhibition of DT40 Tdp1-/-;hTDP1 cells with camptothecin (screen for TDP1 inhibitors) | chicken DT40 Tdp1-/-;hTDP1 cells + 20 nM CPT, ATP luminescence, 48 h | Potency, µM (series often up to 46.2 µM), for inactives: at the top dose activity change, negative = growth inhibition, most hits filed as inhibitors | 12% of 420,000 active | AID 686979; also: potency is read from the fitted curve at half-maximal effect; nearly all actives have a fitted effect of over 55% in size
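Chicken DT40 Tdp1-/- cells complemented with human TDP1, 400 cells/well, exposed to compounds plus 20 nM camptothecin for at least 48 h at 37 C; viability read as ATP content by CellTiter-Glo luminescence.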
TDP1 cell noCPT = qHTS for Inhibitors of human tyrosyl-DNA phosphodiesterase 1 (TDP1): qHTS in cells in absence of CPT | DT40 Tdp1-/- hTDP1 cells, no CPT, ATP luminescence, 48 h | Potency, µM (top dose mostly 46.2 µM), inactives show top-dose activity change, negative = growth inhibition, actives largely listed as inhibitors | 15% of 420,000 active; also: potency is read from the fitted curve at half-maximal effect; nearly all actives have a fitted effect of over 55% in size
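No-CPT arm: Tdp1-/-;hTDP1 DT40 cells (400/well) plus compounds, incubated ≥48 hr at 37 °C. Readout CellTiter-Glo luminescence.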
IL1B secr inh = inhibitors of inflammasome signaling (IL-1 beta secretion). 4.7% of 360,000 active. THP-1 LPS/ATP IL-1B secretion, AlphaLISA, 16 h; hits give low values. AID 743279. activity change, % at 57.5 µM; in the data active = activity change below about -50%; inconclusive = mostly about -30% to -49%
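Secreted IL-1B measured by AlphaLISA bead assay after 16 h compound exposure of THP-1 cells; compounds (final up to 57.5 uM) added 1 h before LPS (250 ng/mL) and ATP (1.25 mM) stimulation; lower signal means less secretion.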
HT1080 IDH1KD tx = HT-1080 IDH1 knockdown cell toxicity (counter line) | HT-1080 IDH1 knockdown viability, ATP luminescence, 48 h | Potency, µM (highest dose often 46.1 µM), for the others: at the highest dose activity, negative = toxicity, actives largely listed as cytotoxic | 2% of 360,000 active;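 also: potency is read from the fitted curve at half-maximal effect; 0% = DMSO wells and -100% = cell-free medium wells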
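After a 2 h attachment period, IDH1KD HT-1080 cells took pin-transferred compound for 48 h at 37 °C; ATP-based luminescence after 10 min room-temperature reagent incubation reported viability.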
ELG1 DNA repair = blocks ELG1-dependent DNA repair in HEK293T cells; HEK293T ELG1-luciferase reporter, luminescence, 16 h; DNA damage induced by 5-fluorouridine; Potency, µM (series often up to 46.1 µM), for inactives: at the top dose activity change, negative = inhibition, hits mostly inhibitors; 2.3% of 330,000 active; AID 504467; also: potency is read from the fitted curve at half-maximal effect; nearly all actives have a fitted effect of over 55% in size
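Cells (2,000 per well) received 5-fluorouridine plus test compound or DMSO and were incubated 16 hr at 37 °C, 5% CO2. Luciferase activity was read by luminescence 30 min after ONE-Glo addition; signal suppression marked inhibition of damage-induced ELG1 function.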
* marks the source's active call; other numbers are inactive results; [ ] = remark or other dose. Unless noted, calls follow the shape of the dose curve; as a rule, active = well fitted curve in the direction sought with a large enough effect; inconclusive = small, poorly fitted or top-dose-only effect, or another doubt; inactive = no such curve, though single readings can be large; an effect the other way counts as inactive or inconclusive. Unless noted, % is scaled to controls: 0 for no effect and ±100 for the full control effect.

`O=C(COC(=O)COc1ccc(Cl)cc1)NC1CC1` gave HT1080NT lethal 2%, DT40 TDP1 CPT 7%, TDP1 cell noCPT -17%, IL1B secr inh 19, HT1080 IDH1KD tx 8% and ELG1 DNA repair 18%.
For CCOC(=O)C1=C[C@@H](c2ccccc2)N(S(=O)(=O)c2ccc(C)cc2)[C@H]1c1ccccc1Cl the results were HT1080NT lethal 1%, DT40 TDP1 CPT inconclusive, TDP1 cell noCPT 26µM*, IL1B secr inh 1 and HT1080 IDH1KD tx 10%.
Screening CCCCOc1ccc(C2OC34CCCCC3C(C#N)(C#N)C2(C#N)C(=N)O4)cc1 (centres undefined) returned HT1080NT lethal 12%, DT40 TDP1 CPT -7%, TDP1 cell noCPT -3%, IL1B secr inh 4, HT1080 IDH1KD tx 3% and ELG1 DNA repair 11%.
Screening O=C(CSc1nc2ccccc2s1)CSc1nc2ccccc2s1 returned HT1080NT lethal inconclusive, DT40 TDP1 CPT 4%, TDP1 cell noCPT -5%, IL1B secr inh 30, HT1080 IDH1KD tx 5%[9.24 µM] and ELG1 DNA repair 7%.
For CCCNC(=O)Nc1cc(OCC)c(N2CCOCC2)cc1OCC the results were HT1080NT lethal 9%, DT40 TDP1 CPT inconclusive, TDP1 cell noCPT 18µM*, IL1B secr inh 31, HT1080 IDH1KD tx 10% and ELG1 DNA repair -4%.
For CCOc1ccc2nc(N3CCCC(C(=O)NCCCN4C(C)CCCC4C)C3)sc2c1 (centres undefined) the results were HT1080NT lethal inconclusive, DT40 TDP1 CPT inconclusive, TDP1 cell noCPT inconclusive, IL1B secr inh -70*, HT1080 IDH1KD tx inconclusive and ELG1 DNA repair inconclusive.
Screening O=C(c1ccco1)N1CCN(c2ncnc3scc(-c4ccccc4)c23)CC1 returned HT1080NT lethal 7.3µM*, DT40 TDP1 CPT 16µM*, TDP1 cell noCPT 16µM*, IL1B secr inh 1, HT1080 IDH1KD tx 10µM* and ELG1 DNA repair inconclusive.
For C[n+]1c(-c2ccccc2)cc2c(=Cc3ccc([N+](=O)[O-])cc3)c3ccccc3n21 the results were HT1080NT lethal inconclusive, DT40 TDP1 CPT 1.8µM*, TDP1 cell noCPT 4.1µM*, IL1B secr inh -98* and HT1080 IDH1KD tx inconclusive.
O=C(Cc1ccccc1)NCCc1csc2nc(-c3ccc(Cl)cc3)nn12 was read as DT40 TDP1 CPT 12µM* and TDP1 cell noCPT 9.2µM*.
FC(F)(F)c1ccccc1-c1nc(NCc2cccs2)c2ccccc2n1 was read as DT40 TDP1 CPT inconclusive and TDP1 cell noCPT -26%.
Screening Cc1cc(C(=O)CN2C(=O)C(=O)N(CC(C)C)C2=O)c(C)n1C1CC1 returned HT1080NT lethal 13%, DT40 TDP1 CPT -1%, TDP1 cell noCPT -27%, IL1B secr inh 0, HT1080 IDH1KD tx 1% and ELG1 DNA repair inconclusive.
Screening O=C(C(=Cc1ccccc1)CN1CCCCC1)c1ccccc1 returned HT1080NT lethal inconclusive, DT40 TDP1 CPT 0.73µM*, TDP1 cell noCPT 1.5µM*, IL1B secr inh -104* and HT1080 IDH1KD tx 4.6µM*.
Screening COc1ccc(Cc2nc3ccc(C(=O)NCCCSC)cc3o2)cc1OC returned HT1080NT lethal -5%, DT40 TDP1 CPT inconclusive, TDP1 cell noCPT inconclusive, IL1B secr inh 0, HT1080 IDH1KD tx 0% and ELG1 DNA repair inconclusive.
For CCc1ccc(/C=C2/Sc3ccccc3N(CC(=O)NCCCN3CCOCC3)C2=O)cc1 the results were HT1080NT lethal 8%, DT40 TDP1 CPT inconclusive, TDP1 cell noCPT 21µM*, IL1B secr inh -65*, HT1080 IDH1KD tx 0% and ELG1 DNA repair 24%.
Screening CCc1nnc(SCc2nc(-c3ccccc3Cl)oc2C)c2cc3sc(C)cc3n12 returned DT40 TDP1 CPT inconclusive and TDP1 cell noCPT -27%.
Cc1ccc(-c2noc(CN(C(=O)C(c3ccccc3)c3ccccc3)C(C)C)n2)cc1 was read as HT1080NT lethal 0%, DT40 TDP1 CPT 18µM*, TDP1 cell noCPT 15µM*, IL1B secr inh inconclusive, HT1080 IDH1KD tx -17% and ELG1 DNA repair inconclusive.
`CCC(=O)Nc1cccc2cccnc12` gave HT1080NT lethal 13%, DT40 TDP1 CPT 12%, TDP1 cell noCPT 3%, IL1B secr inh 11, HT1080 IDH1KD tx 12% and ELG1 DNA repair inconclusive.
`COc1cc2c(cc1OC)CN(C(=O)COc1ccc(C)c(C)c1)CC2` gave HT1080NT lethal -10%, DT40 TDP1 CPT inconclusive, TDP1 cell noCPT inconclusive, IL1B secr inh -2, HT1080 IDH1KD tx -12% and ELG1 DNA repair 18µM*.
`CC(C)NC(=O)C1(C)CN(S(C)(=O)=O)CC(=O)N1Cc1cccc(C(F)(F)F)c1` (centres undefined) gave HT1080NT lethal -12%, DT40 TDP1 CPT -2%, TDP1 cell noCPT inconclusive, IL1B secr inh -4 and HT1080 IDH1KD tx -15%.
For N#Cc1cc2ccc(N3CCOCC3)cc2cc1C#N the results were HT1080NT lethal -13%, DT40 TDP1 CPT 7.3µM*, TDP1 cell noCPT 12µM*, IL1B secr inh 31, HT1080 IDH1KD tx inconclusive and ELG1 DNA repair 10%.
Screening COc1ccc(C2CC(c3ccccc3F)=NN2c2ccc(S(N)(=O)=O)cc2)cc1 (centres undefined) returned HT1080NT lethal -7%, DT40 TDP1 CPT inconclusive, TDP1 cell noCPT -27%, IL1B secr inh -16, HT1080 IDH1KD tx -4% and ELG1 DNA repair 6%.
Screening CC(=O)C[C@H]1SC[C@@H](C(C)C)N1S(=O)(=O)c1ccc(C)cc1 returned HT1080NT lethal -2%, DT40 TDP1 CPT 9.2µM*, TDP1 cell noCPT 13µM*, IL1B secr inh 8 and HT1080 IDH1KD tx 8%.
For Cc1nc2c(=O)[nH]n(C)c2nc1C the results were HT1080NT lethal 8%, DT40 TDP1 CPT -1%, TDP1 cell noCPT -11%, IL1B secr inh -8 and HT1080 IDH1KD tx 13%.
Cc1onc(-c2ccccc2)c1C(=O)c1c[nH]c(C(=O)NCc2ccncc2)c1 was read as HT1080NT lethal -4%, DT40 TDP1 CPT 0%, TDP1 cell noCPT -17%, IL1B secr inh 7, HT1080 IDH1KD tx 3% and ELG1 DNA repair 13µM*.
`O=C1c2ccccc2CCCC12N=NCC2c1cccc2ccccc12` (centres undefined) gave HT1080NT lethal -28%, DT40 TDP1 CPT inconclusive, TDP1 cell noCPT inconclusive, IL1B secr inh 10, HT1080 IDH1KD tx inconclusive and ELG1 DNA repair -12%.
`O=C(CCCN1C(=O)/C(=C/c2cccs2)SC1=S)Nc1cccc(O)c1` gave HT1080NT lethal inconclusive, DT40 TDP1 CPT 21µM*, TDP1 cell noCPT 16µM*, IL1B secr inh -94*, HT1080 IDH1KD tx 16µM* and ELG1 DNA repair -14%.
